From PubChem BioAssay
Records with an inconclusive call do not appear. Activity calls are given as the source filed them.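 How the source made its calls, unless noted: active means normalized viability below 100% at a tested concentration; inactive means the rest.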

Columns and labels:
[1] = viability loss in pontine glioma line – cell-based, SU-DIPG-XIII, MIPE5.0, CellTiter-Glo, qHTS, dose response (AID 1347064; cut-off not given, nearly all actives have AC50 up to about 23 µM); conditions: CellTiter-Glo ATP luminescence
[2] = JHH-DIPG-1 glioma cell viability, MIPE5.0 library, CellTiter-Glo luminescence, qHTS (AID 1347067; cut-off not given, nearly all actives have AC50 up to about 26 µM;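 further: cells exposed to compound for 48 hours before readout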); conditions: JHH-DIPG-1 glioma viability, CellTiter-Glo ATP luminescence
[3] = growth inhibition of DIPG cells – cell-based, MIPE5.0 library, qHTS (AID 1347068; cut-off not given, nearly all actives have IC50 up to about 30 µM); conditions: SU-DIPG-XXV viability
[4] = viability loss with induced miR-34 in A549 – imaging, A549 dox-inducible miR-34, nuclei and caspase counts, primary screen (AID 1347080;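 active means compounds whose cell count with miR-34 switched on is under 0.7 times the count with it off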); conditions: A549 miR-34 inducible, Hoechst nuclei count, 48 h
[5] = compounds altering HSF1 focus formation in cells – imaging, Selleck Cancer Library (AID 1347162; in the data active means plate-normalised HSF1 focus index below about 0.46); conditions: human cells, HSF1 nuclear foci imaging, at 10 µM; SSMD: measured here: HSF1 foci SSMD mean; cell count: measured here: cell number; plate-normalised HSF1 focus index: stronger effect = lower value
[6] = MELAS cybrid and Rieske KO viability enhancers – cell-based, MELAS cybrids, Rieske KO mouse fibroblasts, CellTiter-Glo, primary screen (AID 1508586;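 active means mean z-score across replicates of 1.96 or higher in either the MELAS or the Rieske mutant cell line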;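 further: z relative to plate mean and SD of compound and empty wells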); conditions: low glucose
[7] = drug combination growth inhibition, ovarian cancer – cell-based, oncology-focused library, rucaparib conditional, profiling panel (AID 1508598); conditions: patient-derived ovarian cancer cells, CellTiter-Glo viability, 144 h, stronger effect = lower value
[8] = viability loss in pontine glioma line – cell-based, SU-DIPG-XXV, MIPE5.0, CellTiter-Glo, qHTS, dose response (AID 1347065; cut-off not given, nearly all actives have AC50 up to about 26 µM;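 further: cells exposed to compound for 48 hours before ATP readout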); conditions: CellTiter-Glo ATP luminescence

In the case of CN1CCN(c2nc(C3=C(c4c[nH]c5ccccc45)C(=O)NC3=O)c3ccccc3n2)CC1, the outcome [1] is reported as “inactive”, the outcome [2] is reported as “inactive” and the outcome [3] is reported as “inactive”. The fold change ([4]; stronger effect = lower value, cell number ratio, induced over uninduced) was 0.982 (inactive), the fold change ([4]; measured here: relative caspase fold change +Dox/-Dox) was 0.809 and the cell count ([4]; measured here: total cells with miR-34 induction, stronger effect = lower value) was 8410. It also gave a cell count ([4]; measured here: total cells without miR-34 induction) of 8570, an SSMD [5] of 1.44 and a cell count [5] of 7110. The plate-normalised HSF1 focus index [5] was 1.09 (inactive), the z-score ([6]; MELAS cybrid survival, CellTiter-Glo 48 h, stronger effect = higher value) was -0.37 (inactive) and the z-score ([6]; Rieske KO mouse fibroblast survival, CellTiter-Glo 72 h) was 0.177. For the same compound, the viability ([7]; at 0.000305 µM, OCI-C5x cells, with rucaparib 10 µM, 100% = cells with rucaparib alone) was 105% (inactive), the viability ([7]; at 0.000305 µM, OCI-C5x cells, without rucaparib) was 102% (inactive) and the viability ([7]; at 0.000305 µM, OCI-P5x cells, with rucaparib 20 µM, 100% = cells with rucaparib alone) was 96.2% (active). The viability ([7]; at 0.000305 µM, OCI-P5x cells, without rucaparib) was 83.9% (active), the viability ([7]; at 0.00122 µM, OCI-C5x cells, with rucaparib 10 µM, 100% = cells with rucaparib alone) was 116% (inactive) and the viability ([7]; at 0.00122 µM, OCI-C5x cells, without rucaparib) was 119% (inactive). The viability ([7]; at 0.00122 µM, OCI-P5x cells, with rucaparib 20 µM, 100% = cells with rucaparib alone) was 102% (inactive), the viability ([7]; at 0.00122 µM, OCI-P5x cells, without rucaparib) was 88.4% (active) and the viability ([7]; at 0.00488 µM, OCI-C5x cells, with rucaparib 10 µM, 100% = cells with rucaparib alone) was 112% (inactive). The viability ([7]; at 0.00488 µM, OCI-C5x cells, without rucaparib) was 120% (inactive), the viability ([7]; at 0.00488 µM, OCI-P5x cells, with rucaparib 20 µM, 100% = cells with rucaparib alone) was 106% (inactive) and the viability ([7]; at 0.00488 µM, OCI-P5x cells, without rucaparib) was 97.3% (active). For the same compound, the viability ([7]; at 0.0195 µM, OCI-C5x cells, with rucaparib 10 µM, 100% = cells with rucaparib alone) was 114% (inactive), the viability ([7]; at 0.0195 µM, OCI-C5x cells, without rucaparib) was 122% (inactive) and the viability ([7]; at 0.0195 µM, OCI-P5x cells, with rucaparib 20 µM, 100% = cells with rucaparib alone) was 102% (inactive). For the same compound, the viability ([7]; at 0.0195 µM, OCI-P5x cells, without rucaparib) was 96.2% (active), the viability ([7]; at 0.0781 µM, OCI-C5x cells, with rucaparib 10 µM, 100% = cells with rucaparib alone) was 113% (inactive) and the viability ([7]; at 0.0781 µM, OCI-C5x cells, without rucaparib) was 116% (inactive). For the same compound, the viability ([7]; at 0.0781 µM, OCI-P5x cells, with rucaparib 20 µM, 100% = cells with rucaparib alone) was 110% (inactive), the viability ([7]; at 0.0781 µM, OCI-P5x cells, without rucaparib) was 101% (inactive) and the viability ([7]; at 0.313 µM, OCI-C5x cells, with rucaparib 10 µM, 100% = cells with rucaparib alone) was 109% (inactive). The viability ([7]; at 0.313 µM, OCI-C5x cells, without rucaparib) was 129% (inactive), the viability ([7]; at 0.313 µM, OCI-P5x cells, with rucaparib 20 µM, 100% = cells with rucaparib alone) was 117% (inactive) and the viability ([7]; at 0.313 µM, OCI-P5x cells, without rucaparib) was 107% (inactive). The viability ([7]; at 1.25 µM, OCI-C5x cells, with rucaparib 10 µM, 100% = cells with rucaparib alone) was 114% (inactive), the viability ([7]; at 1.25 µM, OCI-C5x cells, without rucaparib) was 122% (inactive) and the viability ([7]; at 1.25 µM, OCI-P5x cells, with rucaparib 20 µM, 100% = cells with rucaparib alone) was 115% (inactive). For the same compound, the viability ([7]; at 1.25 µM, OCI-P5x cells, without rucaparib) was 109% (inactive), the viability ([7]; at 5 µM, OCI-C5x cells, with rucaparib 10 µM, 100% = cells with rucaparib alone) was 129% (inactive) and the viability ([7]; at 5 µM, OCI-C5x cells, without rucaparib) was 135% (inactive). The viability ([7]; at 5 µM, OCI-P5x cells, with rucaparib 20 µM, 100% = cells with rucaparib alone) was 141% (inactive) and the viability ([7]; at 5 µM, OCI-P5x cells, without rucaparib) was 109% (inactive).
In the case of C[C@@H](Nc1cc(F)cc(F)c1)c1cc(C(=O)N(C)C)cc2c(=O)cc(N3CCOCC3)oc12, the AC50 [8] is reported as 9.34 µM (active).
In the case of CC1(N)CCN(c2cnc(-c3cccc(Cl)c3Cl)c(N)n2)CC1, the outcome [1] is reported as “inactive”, the outcome [2] is reported as “inactive” and the outcome [3] is reported as “inactive”.
For CN1CCN(C(=O)c2ccc3cc(CCNc4ncnc5ccc(C#N)cc45)ccc3c2)CC1, the AC50 [8] was 23.5 µM (active) and the AC50 [2] was 20.9 µM (active).
In the case of Nc1ncnc2c1c(COc1cccc(Cl)c1)nn2C1CCOCC1, the outcome [1] is reported as “inactive” and the outcome [3] is reported as “inactive”.
For OCCOc1ccc(/C(=C(/CCCl)c2ccccc2)c2ccccc2)cc1, the outcome [1] was “inactive” and the outcome [3] was “inactive”.
In the case of CCNC1(C(N)=O)CCN(c2ncnc3c2nc(-c2ccccc2Cl)n3-c2ccc(Cl)cc2)CC1, the AC50 [8] is reported as 11.8 µM (active).
With CNc1nc(Nc2cnn([C@H]3CCN(C4COC4)C[C@@H]3F)c2Cl)ncc1C(F)(F)F the AC50 [8] was 20.9 µM (active).
With COc1cc2ncnc(Nc3cccc(Cl)c3F)c2cc1OC(=O)N1CCN(C)C[C@H]1C the outcome [1] was “inactive” and the outcome [3] was “inactive”.
